# Data: PubChem BioAssay AID624351 (Southern Research Specialized Biocontainment Screening …, 2012)
# Hit rate of the full screen: of about 2,400 compounds, about 1,400 (58%) were called active.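 How the source made its calls: active means inhibition of 30% or more at any tested dose; inconclusive means primary hits over the limit that were never retested; inactive means the rest.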 The set was probably picked from earlier hits. The list shows a part of the results.
# Test: coupled detection enzyme interference, dose response, artefact control for MgcRacGAP inhibitor project, biochemical, coupled enzyme counter-screen (AID 624351);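 further: signal is the ADP detection kit reading of free GDP without any GAP enzyme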;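 on inhibition: 0% = median positive control wells and 100% = median negative control wells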
# Settings: ADP Hunter coupled enzyme counter-screen, fluorescence, no MgcRacGAP; series mostly up to 80 µM; inhibition: at the top concentration
SMILES,inhibition,IC50
CCOC(=O)c1[nH]c2ccccc2c1NC(=S)Nc1cccc(C)c1C,,46 µM (active)
COc1ccc(OC(=O)c2cc(S(=O)(=O)N3CCCC3)ccc2Cl)cc1,2.36% (inactive),
COc1ccccc1CNCC(=O)Nc1ccccc1-n1cccc1,8.83% (inactive),
O=C1C=CC(=O)N1c1ccccc1N1C(=O)C=CC1=O,1.12% (inactive),
N#Cc1ccccc1S(=O)(=O)N1CCN(C(=O)Cc2coc3cc(O)ccc23)CC1,,33.6 µM (active)
COc1ccc(CNC(=O)CN(C)Cc2ccc(C(C)(C)C)cc2)cc1,24.6% (inactive),
OCC1CCCN(C(=S)Nc2ccc(Nc3ccccc3)cc2)C1 (stereo not drawn),,41.7 µM (active)
Cc1nc2ccc(-c3nc4ccc(N)cc4[nH]3)cc2[nH]1,,58.5 µM (active)
COc1ccc(NS(=O)(=O)c2cccc(C(=O)NN=Cc3ccc(O)c(OC)c3)c2)cc1,16.8% (inactive),
Nc1cc(C(F)(F)F)ccc1N1CCOCC1,,30.2 µM (active)
O=C(CCN1CCCCCC1)Nc1ccc2c(c1)OCCO2,15.1% (inactive),
COc1ccc(N2CCC(CNC(=O)Nc3ccc(C)c(C)c3)C2)cc1 (stereo not drawn),10.1% (inactive),
CC1CC(=O)N(c2ccc(NCCc3ccc(O)cc3)c([N+](=O)[O-])c2)C1=O (stereo not drawn),,65.3 µM (active)
CC1NC(C)c2c(ccc3ccccc23)O1 (stereo not drawn),20.8% (inactive),
CCOC(=O)c1c(N)sc2c1CCS(=O)(=O)C2,6.6% (inactive),
N/N=C(\Cc1cscn1)c1ccc(O)cc1O,,67.8 µM (active)
CN=c1scc(C)n1/N=C/c1ccc(O)cc1,,19.3 µM (active)
O=C(O)c1cc(O)c2c(c1)[C@@H]([C@H]1c3cc(C(=O)O)cc(O)c3C(=O)c3c(O[C@@H]4O[C@H](CO)[C@@H](O)[C@H](O)[C@H]4O)cccc31)c1cccc(OC3O[C@H](CO)[C@@H](O)[C@H](O)[C@H]3O)c1C2=O (stereo partly drawn),-39.8% (inactive),
CCc1ccc(CNc2ccc(N3CCN(C(C)=O)CC3)cc2)cc1,,9.1 µM (active)
CC(=O)Nc1ccc(S(=O)(=O)Nc2ccc(Nc3ccccc3)cc2)cc1,,80.7 µM (active)
COc1cccc(CNCc2ccco2)c1O,14.1% (inactive),
CSc1ccc(CN2CCC(C(=O)NCc3ccc(C)cc3)CC2)cc1,21.7% (inactive),
O=C(N/N=C/c1ccc(O)cc1)c1cccc(C(F)(F)F)c1,,69.2 µM (active)

SMILES,inhibition,IC50
Cc1ccc(NCCN(C)C)c2c(=O)c3cc(O)ccc3sc12,,46.3 µM (active)
COc1ccc(CN2CCN(Cc3c[nH]c4ccccc34)CC2)c(OC)c1,21.2% (inactive),
Cn1cccc1CC(=O)N/N=C/C=C/c1ccco1,-26.5% (inactive),
Cc1cc(/C=C(\C#N)C(=O)N2CCCCC2)cc(C)c1O,,56.9 µM (active)
COCCCNc1nc(=S)[nH]c2cc(OC)c(OC)cc12,,74.1 µM (active)
CC(C)C1=Nc2cccc3cccc(c23)N1,,26.5 µM (active)
COc1cc(/C(C)=N\NC(=O)CSc2nc3ccccc3n2C)ccc1O,,39.3 µM (active)
COc1ccc(NC(=S)NCC2CCN(c3ccc(OC)cc3)C2)cc1 (stereo not drawn),,52.5 µM (active)
CN(C)c1ccc(NC(=O)CN2C(=O)c3ccccc3C2=O)cc1,,83.9 µM (active)
O=C(COc1ccc(Nc2ccccc2)cc1)OCC(=O)N1CCCCC1,,75.6 µM (active)
CCC(=O)N1CCc2cc(S(=O)(=O)CCC(=O)NCc3ccc(C)cc3)ccc21,1.54% (inactive),
CCOc1cc(-c2cc(-c3ccccc3)nc(N)c2C#N)ccc1O,17.7% (inactive),
COC(=O)c1cc(NCc2c(F)cccc2Cl)ccc1N1CCOCC1,19.7% (inactive),
O=[N+]([O-])c1cccc(CN2CCN(c3cccc4[nH]ccc34)CC2)c1,,46.7 µM (active)
CCS(=O)(=O)C1=NN2C(=N)/C(=C\c3ccc(SCc4ccco4)o3)C(=O)N=C2S1,8.36% (inactive),
COc1ccc(CN(C)CCc2ccccn2)cc1OC,20.1% (inactive),
C#CCOCCOCCOCCNc1nc(N2CCN(C(=O)C([C@@H](C)O)n3cc([C@@H](N)CCCCN)nn3)CC2)nc(N2CCN(C(=O)[C@H](CCCCN)n3cc(CN)nn3)CC2)n1 (stereo partly drawn),5.73% (inactive),
O=C1CCCCCN1Sc1ccccc1,3.55% (inactive),
Cc1ccc(N2C(S)=C(C#N)C(=O)NC23CCCCC3)cc1,4.43% (inactive),
Cn1cccc1/C=C1\SC(=Nc2ccc(O)cc2)NC1=O,,62.7 µM (active)
Oc1ccc(-c2csc(Nc3ccccn3)n2)c(O)c1,,63.3 µM (active)
Cc1cccn2c(CNC3CCCc4ccccc43)c(C(=O)N3CCCCC3)nc12 (stereo not drawn),-1.5% (inactive),
CCOc1cc(C=NNC(=O)CCCC(=O)NN=Cc2ccc(O)c(OCC)c2)ccc1O,,55.2 µM (active)

SMILES,inhibition,IC50
CN(CCCCCCN(C)Cc1ccccc1O)Cc1ccccc1O,24.3% (inactive),
O=C(c1cccc(F)c1)N1CCN(Cc2cccc(Br)c2)CC1,15.5% (inactive),
C/C(=N\Nc1nc2ccccc2[nH]1)c1cccs1,,28.4 µM (active)
Cc1cc(NC(=O)CN2CCC(C)CC2)no1,14.8% (inactive),
COc1cc(/C=N/NC(=O)/C(=C/c2ccccc2)CCO)ccc1O,,45.8 µM (active)
O=C(O)CCCn1c(=S)[nH]c2c(sc3ccc([N+](=O)[O-])cc32)c1=O,,30.5 µM (active)
C#CCOCCOCCOCCNc1nc(N2CCN(C(=O)[C@H](CCCCN)n3cc(CN)nn3)CC2)nc(N2CCN(C(=O)[C@H](CCC(=O)O)n3cc([C@@H](N)CCCCN)nn3)CC2)n1,0.72% (inactive),
CN(CCOc1ccc(Cl)c(Cl)c1)Cc1ccccc1,7.09% (inactive),
O=C1/C(=C\c2ccco2)CCC/C1=C\c1ccco1,-14% (inactive),
Nc1ccc(C(=O)c2ccc3c(c2)OCCO3)cc1N,,24.2 µM (active)
COC(=O)CCNCCSc1nnc(-c2ccco2)n1Cc1ccccc1,19.6% (inactive),
COc1cc(/C=C/C(=O)OCC(=O)Nc2c(C)n(C)n(-c3ccccc3)c2=O)ccc1O,,53.6 µM (active)
COc1ccc(NC2CCCN(C(=O)CCN3CCCO3)C2)cc1 (stereo not drawn),27.3% (inactive),
CCOc1ccccc1N1CCN(C/C=C/c2ccc(N(C)C)cc2)CC1,24.8% (inactive),
COc1cc(/C=C2\SC(=Nc3ccc(Cl)c(C(=O)O)c3)NC2=O)c(Br)c(Br)c1O,,37.5 µM (active)
CCOC(=O)Nc1ccc2c(c1)Nc1ccccc1S2,,40.6 µM (active)
COc1cc2c(cc1OC)C(c1cc(Br)c(OC)c(OC)c1)CC(=O)N2 (stereo not drawn),3.38% (inactive),
NCC[C@H](O)C(=O)N[C@@H]1C[C@H](N)[C@@H](O[C@H]2O[C@H](CN)[C@@H](O)[C@H](O)[C@H]2O)[C@H](O)[C@H]1O[C@H]1O[C@H](CO)[C@@H](O)[C@H](N)[C@H]1O,0.86% (inactive),
COc1ccc(CN(C)CC(=O)Nc2ccc(Cl)cc2C(F)(F)F)c(OC)c1,15.9% (inactive),
N#C/C(=C/c1ccc(N2CCOCC2)o1)c1nc2ccccc2[nH]1,,38.6 µM (active)
CC1CCCN(CCOc2ccc3ccccc3c2Br)C1 (stereo not drawn),10.3% (inactive),
CCN1CCN(CC(=O)Nc2ccc(C)c(Br)c2)CC1,19.2% (inactive),
Cc1ccc(/C=C2/C(=O)c3ccc(C(=O)O)cc3C2=O)o1,-2.01% (inactive),

SMILES,inhibition,IC50
c1cc2c(cc1CN1CCN(C3CCCCCC3)CC1)OCO2,23.1% (inactive),
COc1cc(/C=N/N=C2\CC3CCC2(C)C3(C)C)ccc1O (stereo not drawn),,45.7 µM (active)
CCN(CC)c1ccc(NC(=O)C2CCCC2)cc1,,76.8 µM (active)
CCN(CC)c1ccc(Nc2nc(Cl)ncc2Br)cc1,,49.4 µM (active)
Cc1ccc(C)c(S(=O)(=O)N2CCN(CC(=O)N3CCc4ccccc4C3)CC2)c1,24.3% (inactive),
COc1ccccc1N1CCN(/N=C/c2ccc(O)cc2O)CC1,,70.9 µM (active)
c1ccc(CCNCCCOc2cccc3ccccc23)cc1,17.6% (inactive),
O=C(Nc1ccccc1Cl)Oc1ccc(-c2ccccc2)cc1,,14.1 µM (active)
CC(=O)OCCNc1cc(N2CCN(C)CC2)c2noc3c2c1C(=O)c1ccccc1-3,-4.34% [at 10 µM] (inactive),
CCOC(=O)c1[nH]c2ccc(F)cc2c1NC(=O)c1ccccc1C(=O)O,25.5% (inactive),
COc1ccc(NCc2cccnc2)cc1,,54.6 µM (active)
CCOC(=O)C1=C(COC(=O)/C=C/c2ccc(O)c(OC)c2)NC(=O)NC1C (stereo not drawn),,53.1 µM (active)
Oc1ccc(NC(=S)N=Nc2c(O)[nH]c3ccccc23)cc1,,27.5 µM (active)
COc1cc(CNCCNC(=O)c2nonc2N)ccc1OCc1ccc(Cl)cc1,3.53% (inactive),
C[n+]1c2cc(N)ccc2cc2ccc(N)cc21,,inactive
CCn1c2ccccc2c2cc(N)ccc21,7.75% (inactive),
COc1cc(-c2ncc3ccccn23)cc(OC)c1OC,23.4% (inactive),
COc1ccc(-n2c(SCC(=O)C(C)(C)C)nc3c(sc(=S)n3-c3ccccc3)c2=O)c(OC)c1,4.76% (inactive),
COc1cc(C)c(N)cc1C(C)C,,34.2 µM (active)
CCCCCCCCCCCCCCCC(O)C[N+](C)(C)CCO (stereo not drawn),-8.37% (inactive),
Oc1ccc(-c2csc(NCc3ccco3)n2)cc1,,24 µM (active)
COc1ccc(NC(=O)Nc2ccc(N(C)C)cc2)cc1,,21.9 µM (active)
C=CCn1c(CNc2ccccc2)nnc1SCC(=O)N/N=C/c1ccc(O)cc1O,,79.7 µM (active)

SMILES,inhibition,IC50
Nc1ccc2[nH]c(=S)[nH]c2c1,,21 µM (active)
COc1cc(CNCc2cc(OC)c(OC)c(OC)c2)cc(OC)c1,-0.49% (inactive),
CN(C)c1ccc(NS(=O)(=O)c2ccc(Cl)cc2)cc1,,33.7 µM (active)
O=C1CCCC2=C1Sc1ccc(Cl)cc1N2,,65.6 µM (active)
CN1CCN(/N=C/c2nc(-c3ccccc3)n3ccccc23)CC1,,35.6 µM (active)
Cc1cs/c(=N\N=C\c2ccc(O)cc2)n1Cc1ccco1,,25.9 µM (active)
CCc1cc(/C(Cc2cscn2)=N\O)c(O)cc1O,,52.1 µM (active)
CC(C(=O)NC1CCCCC1)N1CCN(C)CC1 (stereo not drawn),24.7% (inactive),
Cc1ccc(OC(=S)Nc2ccc(O)cc2)cc1,,34.5 µM (active)
Cc1[nH]n(-c2cccc(Cl)c2)c(=O)c1-c1ccc(Cl)cc1,,77.2 µM (active)
COc1cc(/C=N/NC(=O)c2nnn(-c3nonc3N)c2C(C)C)ccc1O,,40.7 µM (active)
CN(Cc1ccccc1)C(=O)C1CCCN(Cc2ccc(Cl)cc2)C1 (stereo not drawn),13.7% (inactive),
C/C(=N\Nc1ccc(S(=O)(=O)N2CCCCC2)cn1)c1ccc(O)cc1,,20 µM (active)
N=C1/C(=C/c2ccc(Br)o2)C(=O)N=C2SC(CC(=O)N3CCCC3)=NN12,0.87% (inactive),
COc1ccc(Br)cc1CN(C)CC(=O)NCCc1ccccc1,19.1% (inactive),
O=c1[nH]c2ccccc2nc1/C=C/c1ccc(O)cc1,,36.9 µM (active)
COc1cc(/C=C(\C#N)c2nc3ccccc3[nH]2)ccc1O,,14.8 µM (active)
c1nc(SSc2ncnc3nc[nH]c23)c2[nH]cnc2n1,-4.3% (inactive),
CCc1ccc2nc3sc(C(=O)O)cc3cc2c1,22.5% (inactive),
O=C(COC(=O)c1c2c(nc3ccccc13)/C(=C/c1ccco1)CC2)NC1CCCC1,-13.5% (inactive),
Cc1ccc(Cl)c(OCCCN(C)Cc2ccccc2)c1,19.9% (inactive),
